Assay results: PubChem BioAssay
Calls of active or inactive are those of the source.

experiment: probe aCHRDL2 binding to arrayed compounds – biochemical, biotinylated probe, 635/667 nm fluorescence, primary screen (AID 1100); conditions: small-molecule microarray, higher = more signal

Question: With `COCCCNC(=O)[C@@]1(Cc2ccccc2CN=[N+]=[N-])N=C(c2ccc(OCCCO)cc2)O[C@H]1c1ccccc1N=[N+]=[N-]` as the compound, how does the composite z-score read?
Answer: The composite z-score was 1.28.

Question: Which composite z-score does the source give for `C=C(C)[C@@H]1CC=C(C(O)C2C=CC3C(=O)N(C4CCCCC4)C(=O)C3N2Nc2ccc(OC)cc2)CC1` (stereo not given in full) here?
Answer: Its composite z-score is 0.826.

Question: Which composite z-score does the source give for `C=CCC(OC(C)=O)[C@@H]1[C@@H](N(Cc2ccc(-c3ccccc3)cc2)C(=O)Cc2ccc(OC)cc2)c2cc(OCCCO)ccc2N1C(=O)c1ccc(-c2ccccc2)cc1` (stereo not given in full) here?
Answer: Its composite z-score is 0.31.

Question: For `CC(C)=CCCC(C)=CC(O)C1C=CC2C(=O)N(c3ccccc3)C(=O)C2N1Nc1ccc([N+](=O)[O-])cc1` (stereo not given), which composite z-score is on record?
Answer: Its composite z-score is 0.77.

experiment: change in splice reporter luminescence, either direction, cell-based, HEK293, spliceosome inhibition project, primary screen (AID 1101); conditions: HEK293 splicing luciferase reporter, 24 h, higher = more signal, called active from +8 up or from −8 down;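 also: HEK293 cells carrying a splicing-competent luciferase reporter gene; test concentration not given here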

Question: With `COC(=O)[C@H]1N=C(c2ccc(OCCCO)cc2)O[C@H]1c1ccccc1CN=[N+]=[N-]` as the compound, how does the z-score read?
Answer: Its z-score is -0.0171 (inactive).

Question: For `C[N+](C)(C)CCCCNC(=O)[C@H]1C[C@H]2C(=O)NCC(=O)N2[C@H]1c1ccc(O)cc1`, which z-score is on record?
Answer: Its z-score is -1.01 (inactive).

Question: With `CN(C)CCCCCCNC(=O)[C@@H]1C[C@@H]2C(=O)NCC(=O)N2[C@@H]1c1ccc(O)cc1` as the compound, how does the z-score read?
Answer: Its z-score is -0.326 (inactive).

Question: For `COc1ccc(C#Cc2ccc3c(c2)[C@]2(C(=O)N3)[C@H](c3ccc(OCCO)cc3)N3[C@H](c4ccccc4)[C@H](c4ccccc4)OC(=O)[C@H]3[C@@H]2C(=O)N2CCN(c3ncccn3)CC2)cc1`, which z-score is on record?
Answer: Its z-score is -0.188 (inactive).

Question: With `[N-]=[N+]=NCc1ccccc1[C@H]1OC(c2ccc(OCCCO)cc2)=N[C@@]1(Cc1ccccc1)C(N)=O` as the compound, how does the z-score read?
Answer: The z-score was -0.312 (inactive).

Question: Which z-score does the source give for `C#CCOC(=O)N[C@H](C=CCCCC)c1ccccc1` here?
Answer: The z-score was -0.341 (inactive).

Question: For `COc1cccc(C[C@H]2C[C@@H](CO[Si](C(C)C)(C(C)C)C(C)C)N3C(=O)[C@]4(C(C)=O)O[C@]23[C@H]2C(=O)N(C)C(=O)[C@H]24)c1`, which z-score is on record?
Answer: Its z-score is -1.29 (inactive).

Question: For `C=C(COC)/C(=C/C[C@@H](OC(=O)c1ccncc1)c1cccc(OCCO)c1)c1cc(C(=O)OC)ccc1OC`, which z-score is on record?
Answer: The z-score was -0.651 (inactive).

Question: For `C[N+](C)(C)CCCC[C@@H]1NC(=O)[C@@H]2C[C@H](C(=O)NCCCCCNC(=O)CS)[C@H](c3cccc(OCCO)c3)N2C1=O`, which z-score is on record?
Answer: Its z-score is 0.241 (inactive).

Question: Which z-score does the source give for `CCCCCCCCCCC(O)C1C=CC2C(=O)NC(=O)C2N1Nc1ccccn1` (stereo not given) here?
Answer: Its z-score is 0.447 (inactive).

Question: For `CCOC(=O)C[C@H]1[C@H](OC(=O)c2ccc(C(=O)c3ccccc3)cc2)[C@@H](NC(=O)C2CCCCC2)c2cc(OCCCO)ccc2N1C(=O)Cc1ccc(OC)cc1`, which z-score is on record?
Answer: The z-score was 0.0309 (inactive).

Question: Which z-score does the source give for `COc1ccc([Si](C)(C)[C@@H]2[C@@H](CCO)O[C@]3(C(=O)N(Cc4ccc(N5C(=O)c6ccccc6Oc6ccccc65)cc4)c4ccccc43)[C@H]2C)cc1` here?
Answer: The z-score was -0.853 (inactive).

Question: With `O=C1O[C@@H](c2ccccc2)[C@@H](c2ccccc2)N2[C@@H](c3ccc(O)cc3)[C@]3(C(=O)Nc4ccc(C#CC5(O)CCCCCC5)cc43)[C@@H](C(=O)N3CCN(c4ncccn4)CC3)[C@H]12` as the compound, how does the z-score read?
Answer: Its z-score is -0.453 (inactive).

Question: Which z-score does the source give for `COCCCNC(=O)[C@@]1(C)c2ccccc2C(=O)N(c2ccc(C)cn2)[C@H]1c1ccc(CO)cc1` here?
Answer: Its z-score is 0.532 (inactive).

Question: For `COc1ccc([Si](C)(C)[C@H]2[C@H](CCO)O[C@@]3(C(=O)N(Cc4cccc(N5CCOC5=O)c4)c4ccccc43)[C@@H]2C)cc1`, which z-score is on record?
Answer: The z-score was -0.91 (inactive).

Question: Which z-score does the source give for `O=C(N1CCOCC1)[C@@]1(CCS(=O)(=O)c2ccccc2)COC(c2ccc(OCCCO)cc2)=N1` here?
Answer: Its z-score is 0.122 (inactive).

Question: With `COCCOC(=O)N1C(=O)[C@@]2(c3cc(C#Cc4ccc(OC)cc4)ccc31)[C@H](C(N)=O)[C@H]1C(=O)O[C@H](c3ccccc3)[C@H](c3ccccc3)N1[C@@H]2c1ccc(OCCO)cc1` as the compound, how does the z-score read?
Answer: Its z-score is -0.853 (inactive).

Question: Which z-score does the source give for `C=C[C@H](C)[C@H](OC(=O)Nc1ccc(SC)cc1)c1ccc(O)c2ccccc12` here?
Answer: Its z-score is -2.12 (inactive).

Question: Which z-score does the source give for `C=C(CCCC)/C(=C/C[C@H](OC(=O)c1ccncc1)c1ccc(CO)o1)c1cc(C(=O)OC)ccc1OC` here?
Answer: Its z-score is 0.84 (inactive).

Question: With `CN1C(=O)C2C=CC(C(O)c3cccc4ccccc34)N(NC(=O)OC(C)(C)C)C2C1=O` (stereo not given) as the compound, how does the z-score read?
Answer: The z-score was 2.35 (inactive).

Question: With `COc1cc2c(cc1OC)CN(C(=O)[C@@H]1[C@H]3C(=O)O[C@H](c4ccccc4)[C@H](c4ccccc4)N3[C@H](c3ccc(OCCO)cc3)[C@@]13C(=O)Nc1ccc(C#CCCO)cc13)CC2` as the compound, how does the z-score read?
Answer: The z-score was -0.921 (inactive).

Question: For `NCCCCCCNC(=O)[C@H]1C[C@H]2C(=O)N3CCC[C@H]3C(=O)N2[C@H]1c1ccc(O)cc1`, which z-score is on record?
Answer: The z-score was 0.089 (inactive).

Question: With `C[C@H]1NC(=O)C([C@@H](C)OCc2ccccc2)NC(=O)[C@@]23C(=O)N[C@@H](Cc4ccccc4)C2[C@H](C)[C@@]2(C)O[C@H]2C3/C=C/CC/C=C/CNC1=O` (stereo not given in full) as the compound, how does the z-score read?
Answer: The z-score was -1.39 (inactive).

Question: With `O=C1O[C@@H](c2ccccc2)[C@@H](c2ccccc2)N2[C@@H](c3ccc(O)cc3)[C@]3(C(=O)Nc4ccc(C#CC5=CCCCC5)cc43)[C@@H](C(=O)Nc3nc4ccccc4s3)[C@H]12` as the compound, how does the z-score read?
Answer: The z-score was -0.0881 (inactive).

Question: For `CC(C)(C)N1CC=CC23O[C@@H]4C=CCCOC(=O)C4[C@H]2C(=O)N(CCCO)[C@@H]3C1=O` (stereo not given in full), which z-score is on record?
Answer: Its z-score is -1.1 (inactive).

Question: Which z-score does the source give for `CN(C)CCCCNC(=O)[C@H]1C[C@H]2C(=O)N[C@@H](CCCC[N+](C)(C)C)C(=O)N2[C@H]1c1cccc(OCCO)c1` here?
Answer: Its z-score is -0.698 (inactive).

Question: For `CCCCC(CC)C(O)C1C=CC2C(=O)NC(=O)C2N1Nc1ccccn1` (stereo not given), which z-score is on record?
Answer: Its z-score is 1.08 (inactive).

Question: With `C[N+](C)(C)CCCCCCNC(=O)[C@@H]1C[C@@H]2C(=O)NCC(=O)N2[C@@H]1c1cccc(OCCO)c1` as the compound, how does the z-score read?
Answer: Its z-score is -2.5 (inactive).

Question: With `CCCCC=C[C@@H](NC(=O)CCc1ccccc1)c1ccccc1` as the compound, how does the z-score read?
Answer: Its z-score is 11.9 (active).

Question: For `C[N+](C)(C)CCCCCCNC(=O)[C@H]1C[C@H]2C(=O)N3CCC[C@H]3C(=O)N2[C@H]1c1cccc(OCCO)c1`, which z-score is on record?
Answer: Its z-score is 0.592 (inactive).

Question: With `COc1cccc(C)c1NC(=O)O[C@H]1[C@H](OC(=O)Nc2ccccc2)[C@H](OC(=O)Nc2ccccc2)[C@@H](OC)O[C@@H]1CO` as the compound, how does the z-score read?
Answer: Its z-score is 0.419 (inactive).

Question: For `CC(C)NC(=O)[C@@]1(Cc2ccccc2I)c2ccccc2C(=O)N(Cc2ccccc2C(F)(F)F)[C@H]1c1ccc(CO)cc1`, which z-score is on record?
Answer: Its z-score is 0.4 (inactive).

Question: With `COCCCNC(=O)[C@@]1(Cc2ccccc2CN=[N+]=[N-])N=C(c2ccc(OCCCO)cc2)O[C@H]1c1ccccc1N=[N+]=[N-]` as the compound, how does the z-score read?
Answer: Its z-score is -1.26 (inactive).

Question: With `C=C(C)[C@@H]1CC=C(C(O)C2C=CC3C(=O)N(C4CCCCC4)C(=O)C3N2Nc2ccc(OC)cc2)CC1` (stereo not given in full) as the compound, how does the z-score read?
Answer: The z-score was -0.603 (inactive).

Question: With `C=CCC(OC(C)=O)[C@@H]1[C@@H](N(Cc2ccc(-c3ccccc3)cc2)C(=O)Cc2ccc(OC)cc2)c2cc(OCCCO)ccc2N1C(=O)c1ccc(-c2ccccc2)cc1` (stereo not given in full) as the compound, how does the z-score read?
Answer: Its z-score is -0.757 (inactive).

Question: Which z-score does the source give for `CC(C)=CCCC(C)=CC(O)C1C=CC2C(=O)N(c3ccccc3)C(=O)C2N1Nc1ccc([N+](=O)[O-])cc1` (stereo not given) here?
Answer: The z-score was 0.644 (inactive).
